Compound activity as filed in PubChem.
CtBP-E1A blk: inhibitors of CtBP/E1A interaction; AlphaScreen GST-E1A/His-CtBP binding, 1536-well; hits give low values; activity change, % (concentration not given with the values); 340,000 tested, 0.49% active; AID 651724; in the data active = activity change below about -65%; inconclusive = mostly about -30% to -63%; also: % is scaled to controls: 0 for no effect and ±100 for the full control effect
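Protein mix (5X: 125 nM each GST-E1A, His-CtBP) was incubated with pinned compound 2 h at 37 deg C in dark, in 50 mM Tris pH 8.0 buffer with 300 mM NaCl. Glutathione donor and nickel acceptor beads followed; AlphaScreen signal read after 1 h.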
Six1-Eya2 blk: inhibitors of human Six1/Eya2 interaction; AlphaScreen GST-Six1/His-Eya2 binding, biochemical; hits give low values; activity change, % (no concentration beside the values); 360,000 tested, 0.56% active; in the data active = activity change below about -65%; inconclusive = mostly about -30% to -63%; also: % is scaled to controls: 0 for no effect and ±100 for the full control effect
Target sequence (O00167 whole entry, looked up): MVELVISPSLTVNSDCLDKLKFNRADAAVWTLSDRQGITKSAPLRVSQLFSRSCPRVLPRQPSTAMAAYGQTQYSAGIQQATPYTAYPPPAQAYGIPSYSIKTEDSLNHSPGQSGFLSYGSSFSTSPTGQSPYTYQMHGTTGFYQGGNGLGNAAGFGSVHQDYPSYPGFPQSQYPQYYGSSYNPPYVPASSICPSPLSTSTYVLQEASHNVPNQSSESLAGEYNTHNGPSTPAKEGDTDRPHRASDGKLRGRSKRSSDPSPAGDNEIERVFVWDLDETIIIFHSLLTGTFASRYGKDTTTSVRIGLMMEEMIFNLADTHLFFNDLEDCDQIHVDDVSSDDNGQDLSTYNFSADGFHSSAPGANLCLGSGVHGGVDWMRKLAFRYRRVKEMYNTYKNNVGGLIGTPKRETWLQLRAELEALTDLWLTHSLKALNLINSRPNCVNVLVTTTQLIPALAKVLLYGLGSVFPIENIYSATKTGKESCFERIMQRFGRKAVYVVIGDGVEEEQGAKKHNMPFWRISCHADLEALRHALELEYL
Target sequence (Q15475 whole entry, looked up): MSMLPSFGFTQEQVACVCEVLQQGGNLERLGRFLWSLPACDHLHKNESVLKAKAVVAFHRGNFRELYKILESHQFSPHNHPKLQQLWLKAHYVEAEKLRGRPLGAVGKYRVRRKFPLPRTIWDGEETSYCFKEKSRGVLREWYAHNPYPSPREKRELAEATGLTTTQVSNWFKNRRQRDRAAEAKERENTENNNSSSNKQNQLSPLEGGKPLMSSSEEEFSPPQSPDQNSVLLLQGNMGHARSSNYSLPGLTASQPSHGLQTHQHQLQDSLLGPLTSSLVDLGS
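Compounds are tested against tagged Six1 and Eya2 proteins bridged by glutathione donor and nickel acceptor beads; after a one-hour incubation at 37 °C without light, AlphaScreen emission is recorded.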
BAZ2B block: BAZ2B (human) inhibition; 360,000 tested, 4.4% active; AlphaScreen BAZ2B-H3K14Ac peptide displacement; Potency, µM (highest dose often 114 µM), for inactives: at the top dose activity change, negative = inhibition, most hits filed as inhibitors; Q9UIF8; AID 504333; also: potency is read from the fitted curve at half-maximal effect; % is scaled to controls: 0 for no effect and ±100 for the full control effect; nearly all actives have a fitted effect of over 60% in size
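AlphaScreen luminescence quantifies BAZ2B engagement of H3K14Ac peptide; the protein and biotinylated peptide are both at 50 nM final, buffer PBS pH 7.4 with 0.01% Tween-20, all steps at room temperature.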
JMJD2A Tudor inh: JMJD2A Tudor domain (human) inhibition. AlphaScreen JMJD2A-Tudor / H3K4me3 peptide binding. O75164. 390,000 tested, 4.4% active. Potency, µM (top dose mostly 114 µM), for the others: top-dose activity change, negative = inhibition, most hits filed as inhibitors; also: potency is read from the fitted curve at half-maximal effect; % is scaled to controls: 0 for no effect and ±100 for the full control effect; nearly all actives have a fitted effect of over 50% in size
HP1b binding inh: blocks HP1-beta chromodomain binding to methylated histone tails | P83916 | AlphaScreen HP1-beta / biotin-H3K9me3 peptide binding | Potency, µM (series often up to 114 µM), without a hit: at the highest dose activity change, negative = inhibition, hits mostly inhibitors | 390,000 tested, 0.56% active | AID 540317; also: potency is read from the fitted curve at half-maximal effect; nearly all actives have a fitted effect of over 70% in size
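Compound inhibition of the preformed complex between 50 nM HP1-beta and 50 nM biotinylated H3K9me3 peptide was read by AlphaScreen. Buffer was PBS pH 7.4 with 0.01% Tween-20. Incubations ran 30 min at room temperature, with 10 ug/mL donor/acceptor beads.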
G9a inh: blocks human histone lysine methyltransferase G9a | G9a H3K9 monomethylation, AlphaScreen, 2 h | 350,000 tested, 8.8% active | Q96KQ7 | Potency, µM (top dose mostly 102 µM), for inactives: top-dose activity, negative = inhibition, hits mostly inhibitors | AID 504332; also: potency is read from the fitted curve at half-maximal effect; % is scaled to controls: 0 for no effect and ±100 for the full control effect; nearly all actives have a fitted effect of over 75% in size
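AlphaScreen read-out: biotin-H3K9 peptide (500 nM) methylation by 20 nM enzyme with 20 uM SAM, 2 h at room temperature after 15 min compound preincubation; anti-monomethyl H3K9 antibody plus donor/acceptor beads, 10 min dark.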
Starred values were filed as active, the others as inactive; [ ] = dose if it differs, or a comment. In the library only some 10% were active in any assay of this set; here they are far more common. Unless noted, calls follow the shape of the dose curve; as a rule, active = well fitted inhibition curve with a large enough effect; inconclusive = small, poorly fitted or top-dose-only effect; inactive = no such curve, though single readings can be large or run the other way.

O=C(Cc1ccc(Cl)cc1)NNC(=S)NC(=O)c1cccnc1 was read as CtBP-E1A blk -1.5, Six1-Eya2 blk 6.6, BAZ2B block 12.1%, JMJD2A Tudor inh -27.6% and HP1b binding inh 18.8%.
`CCc1ccc(-c2nc3cc(NC(=O)c4ccc(F)cc4)ccc3o2)cc1` gave BAZ2B block 3.9%, JMJD2A Tudor inh -11.4%, HP1b binding inh 40.7% and G9a inh 5.4%[59 µM].
`N#CC1=C(N)C(C#N)(C#N)C2(CCC3(CC2)OCCO3)C2CC3(CC=C12)OCCO3` (stereo not drawn) gave CtBP-E1A blk -25.1, Six1-Eya2 blk -13.5, BAZ2B block 100µM*, JMJD2A Tudor inh -15.2%, HP1b binding inh 33.2% and G9a inh -1.8%[59 µM].
For COc1ccc(NC(=S)c2ccc(N(C)C)cc2)cc1 the results were CtBP-E1A blk -10.1, Six1-Eya2 blk -8.8, BAZ2B block -25.6%, JMJD2A Tudor inh -11.1%, HP1b binding inh inconclusive and G9a inh 25.1µM*.
For O=C(CSc1ccc(-c2ccccn2)nn1)N1CCCc2ccccc21 the results were CtBP-E1A blk -66.2*, Six1-Eya2 blk -80.4*, BAZ2B block 8.91µM*, JMJD2A Tudor inh 7.94µM*, HP1b binding inh 13.9% and G9a inh inconclusive.
`CC1CCc2c(sc(NC(=O)CCC(=O)O)c2C(=O)NC2CC2)C1` (stereo not drawn) gave CtBP-E1A blk 0.8, Six1-Eya2 blk 6.5, BAZ2B block -35.7%, JMJD2A Tudor inh inconclusive, HP1b binding inh inconclusive and G9a inh 8.91µM*.
`COc1ccc(C(=O)N(Cc2ccccc2)Cc2ccccc2)cc1COc1ccc(NC(C)=O)cc1` gave JMJD2A Tudor inh -9.5%.
For O=C(N=C1SC2CS(=O)(=O)CC2N1Cc1ccc(F)cc1)C1CCCO1 (stereo not drawn) the results were CtBP-E1A blk -3.7, Six1-Eya2 blk 3.7, BAZ2B block -15.4%, JMJD2A Tudor inh -4.8%, HP1b binding inh 38.3% and G9a inh -13.8%.
Cc1ccc(S(=O)(=O)NN2CCCCCC2)cc1 was read as CtBP-E1A blk -1.9 and Six1-Eya2 blk 4.8.
For COCCn1c(C)cc(C(=O)COC(=O)C2CC(=O)N(CCc3ccc(OC)c(OC)c3)C2)c1C (stereo not drawn) the results were CtBP-E1A blk -1.1, Six1-Eya2 blk -15.1, BAZ2B block inconclusive, JMJD2A Tudor inh -26.9%, HP1b binding inh 4.1% and G9a inh inconclusive.
O=C(Oc1ccccc1)c1ccc2nsnc2c1 was read as CtBP-E1A blk 12.4, Six1-Eya2 blk -10.4, BAZ2B block 50.1µM*, JMJD2A Tudor inh inconclusive, HP1b binding inh -21.9% and G9a inh inconclusive.
`COc1ccc(CCNc2nc(-c3ccncc3)cs2)cc1OC` gave CtBP-E1A blk -20.3, Six1-Eya2 blk -11.4, BAZ2B block -12.9%, JMJD2A Tudor inh -6.6%[11.4 µM] and HP1b binding inh 10.9%.
CN=c1scc(C)n1/N=C/c1cc(Br)c(O)c(OC)c1 was read as CtBP-E1A blk -0.2, Six1-Eya2 blk -6.1, BAZ2B block 39.8µM*, JMJD2A Tudor inh inconclusive, HP1b binding inh -19.0% and G9a inh 7.94µM*.
Screening COc1ccc(/C=C2\SC(=S)N(CCCC(=O)N3CCN(C)CC3)C2=O)cc1 returned CtBP-E1A blk -24.7, Six1-Eya2 blk inconclusive, BAZ2B block inconclusive, JMJD2A Tudor inh inconclusive, HP1b binding inh inconclusive and G9a inh inconclusive.
`N=C1/C(=C\c2ccc(Br)o2)C(=O)N=C2SC(CC(=O)N3CCOCC3)=NN12` gave CtBP-E1A blk -15.0, Six1-Eya2 blk -10.2, BAZ2B block 50.1µM*, JMJD2A Tudor inh 89.1µM*, HP1b binding inh 22.7% and G9a inh 12.9%[12.7 µM].
Screening CCCCc1c(-c2cccc(Cl)c2)ncn1CCc1ccccc1OC returned CtBP-E1A blk -16.7 and Six1-Eya2 blk -11.3.
`O=C1CCCC2=C1C1(CCS(=O)(=O)C1)N=C(Nc1nc3ccccc3o1)N2` (stereo not drawn) gave JMJD2A Tudor inh -16.3%.
CCCOC(=O)c1ccccc1O was read as G9a inh 3.2%[12.7 µM].
CCOc1ccc(C(=O)NCc2nnnn2-c2ccc(C)c(C)c2)cc1OCC was read as BAZ2B block 6.0%, JMJD2A Tudor inh -5.5%, HP1b binding inh 28.2%[57 µM] and G9a inh 3.5%[59 µM].
N#CC1=C2SCN(C3CCCCC3)CN2C(=O)CC1c1ccc(Br)cc1 (stereo not drawn) was read as JMJD2A Tudor inh 15.8µM*, HP1b binding inh inconclusive and G9a inh 2.82µM*.
Screening CCOc1ccccc1NC(=O)CCC(=O)Nc1nnc(C2CCCCC2)s1 returned CtBP-E1A blk 8.9, Six1-Eya2 blk 5.1, BAZ2B block -32.8%, JMJD2A Tudor inh -10.5%, HP1b binding inh 46.7% and G9a inh inconclusive.
For N#Cc1c(-c2ccc(Cl)cc2)c(-c2ccc(Cl)cc2)nn(CCOC(=O)CCC(=O)O)c1=O the results were CtBP-E1A blk -2.2, Six1-Eya2 blk -2.1, JMJD2A Tudor inh -21.5% and HP1b binding inh 27.7%.
Screening CCCS(=O)(=O)Nc1ccc(Nc2c3ccccc3nc3ccccc23)c(OC)c1 returned CtBP-E1A blk 13.7, Six1-Eya2 blk inconclusive, JMJD2A Tudor inh 39.8µM* and HP1b binding inh inconclusive.
For O=C(CSc1ncccn1)N/N=C/c1cccc([N+](=O)[O-])c1 the results were CtBP-E1A blk -1.5, Six1-Eya2 blk -11.8, BAZ2B block 1.1%, JMJD2A Tudor inh 0.7%, HP1b binding inh 27.5% and G9a inh 2.8%[59 µM].
For CN(C)c1ccc(N=Nc2cccc3ccoc23)cc1 the results were Six1-Eya2 blk -65.1*, BAZ2B block 5.62µM*, JMJD2A Tudor inh 25.1µM*, HP1b binding inh 17.8µM* and G9a inh 6.31µM*.
For CCN(C(=O)COC(=O)Cc1c[nH]c2ccccc12)c1c(N)n(Cc2ccccc2)c(=O)[nH]c1=O the results were CtBP-E1A blk -12.1, Six1-Eya2 blk 5.4, BAZ2B block 12.5%, JMJD2A Tudor inh -16.7%, HP1b binding inh 8.4% and G9a inh inconclusive.
Screening O=[N+]([O-])c1ccc(OCCCCN2CCc3ccccc3C2)cc1 returned CtBP-E1A blk -12.6, Six1-Eya2 blk -8.6, BAZ2B block 79.4µM*, JMJD2A Tudor inh 20µM*, HP1b binding inh inconclusive and G9a inh 35.5µM*.
For O=[N+]([O-])c1cccc(C=NNc2ccccc2)c1 the results were CtBP-E1A blk -6.1, Six1-Eya2 blk -20.7, JMJD2A Tudor inh 39.8µM* and HP1b binding inh inconclusive.
